Screening results: PubChem, National Center for Advancing Translational Sciences (NCATS)
Only a selection was taken, and hits are over-represented in it overall.
Giardia killer – kills Giardia lamblia | Giardia lamblia trophozoite viability | 0.15% of 340,000 active | activity change, % at 7.66 µM, hits read low; in the data active means activity change below about -80%; inconclusive means between about -30% and that limit;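 further: parasites exposed to compound for two days anaerobically before the ATP read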
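Giardia lamblia trophozoites (100 cells/well) were incubated with compounds for 48 h at 37 deg C under anaerobic conditions. Viability was read as ATP content by one-step luminescence after 15-30 min at room temperature.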
Integrin act MD – activators of alpha7 integrin expression for muscular dystrophy; 0.064% of 350,000 active; Potency, µM (highest dose often 38.3 µM), usual class: activators; alpha7betagal myoblasts, beta-gal FDG fluorescence, 48 h; further: nearly all actives have a fitted effect of over 60% in size
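alpha7betagal+/- myoblasts (passage 13, 250/well) treated 48 h at 37C with compounds at 1:260 dilution of DMSO stock. Lysed, then beta-galactosidase activity read as FDG fluorescence (ex 480/em 540) after 30 min, with pre-read for autofluorescence.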
RORg inh – blocks mouse ROR gamma transcriptional activity. Drosophila S2 Gal4-RORgamma UAS-luciferase reporter, 20 h. Potency, µM (highest dose often 53.6 µM), most hits filed as inhibitors. 5.4% of 310,000 active; further: nearly all actives have a fitted effect of over 60% in size
Target sequence (P51450 whole entry, looked up, the tested form may be a part): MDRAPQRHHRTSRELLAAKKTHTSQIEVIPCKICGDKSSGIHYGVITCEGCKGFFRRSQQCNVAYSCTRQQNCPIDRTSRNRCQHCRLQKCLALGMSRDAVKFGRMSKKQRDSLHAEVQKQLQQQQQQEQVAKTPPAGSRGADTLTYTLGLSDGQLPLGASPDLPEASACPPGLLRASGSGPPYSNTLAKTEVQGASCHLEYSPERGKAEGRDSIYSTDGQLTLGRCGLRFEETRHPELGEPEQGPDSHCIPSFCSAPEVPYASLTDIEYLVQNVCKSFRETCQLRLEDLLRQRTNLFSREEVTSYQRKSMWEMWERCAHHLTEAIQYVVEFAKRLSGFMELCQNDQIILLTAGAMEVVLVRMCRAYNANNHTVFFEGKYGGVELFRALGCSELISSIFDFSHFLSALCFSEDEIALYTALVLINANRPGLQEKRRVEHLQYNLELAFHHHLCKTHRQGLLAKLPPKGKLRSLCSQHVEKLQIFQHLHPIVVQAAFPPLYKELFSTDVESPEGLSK
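Using a luciferase readout, inhibitors were identified by reduced reporter activity in Drosophila cells coexpressing a copper-inducible Gal4–ROR gamma fusion and UAS-driven Photinus luciferase, incubated 20 hr after 700 uM copper sulfate.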
VP16 counter – inhibits Gal4-VP16 luciferase reporter, ROR gamma counter-screen; Drosophila S2 Gal4-VP16 UAS-luciferase, luminescence, 20 h; Potency, µM (top dose mostly 53.6 µM), actives largely listed as inhibitors; 3.5% of 310,000 active;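 further: Gal4-VP16 expression switched on by copper sulfate through the metallothionein promoter; nearly all actives have a fitted effect of over 50% in size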
ERG-DNA inh – inhibitors of human ERG Ets domain-DNA interaction; P11308; fluorescence polarization, His-ERG Ets domain / labelled DNA; Potency, µM (titrated, usually from 76.9 µM), usual class: inhibitors; 0.028% of 370,000 active; AID 624246; active means well fitted inhibition curve with a large enough effect in the polarisation, with a control signal flat; inconclusive means small, poorly fitted or top-dose-only effect, or effect the other way, or a change in a side signal; inactive means no such curve, though single readings can be large or run the other way; the % refers to the polarisation;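 further: polarization taken with two DNA probes labelled with fluorescein and Texas red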
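His-tagged ERG Ets domain (1 uM in the protein solution; 300mM KCl, 50mM Tris-HCl, 1mM EDTA, 1mM DTT, pH 7.5) received compound, then a probe mix of 5 nM fluorescein-DNA and 100nM Texas-615-DNA. Fluorescence polarization was read for both dyes.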
Hits are given with their value; . = inactive; ? = inconclusive; / = no result given; [ ] = another dose, or the depositor's remark. Unless noted, the call rests on the fitted dose curve; in most records, active means well fitted curve in the direction sought with a large enough effect; inconclusive means small, poorly fitted or top-dose-only effect, or another doubt; inactive means no such curve, though single readings can be large; an effect the other way counts as inactive or inconclusive.

SMILES	Giardia killer	Integrin act MD	RORg inh	VP16 counter	ERG-DNA inh
CCC(=O)NNc1nc2c(C)cccc2s1	.	.	11µM	?	.
CC(=O)Nc1nc2ccccc2n1CCN(C)C	.	.	?	?	.
Cc1ccc(/C=N/NC(=O)c2nnn(-c3nonc3N)c2CSc2ccccc2)s1	.	?	4µM	5µM	.
S=C(Nc1ccc2nsnc2c1)N1CCCC1	.	.	7.9µM	11µM	.
COc1ccc(CC2=C(O)c3ccccc3C(=O)C2=O)cc1	.	.	?	.	.
NS(=O)(=O)c1ccc(CCNC(=O)CSc2nc3ccsc3c(=O)n2CCCCCC(=O)O)cc1	.	.	7.94µM	.	.
O=c1[nH]sc2ccccc12	.	.	0.4µM	3.5µM	.
CN(C)CC(=O)N1c2ccccc2CCc2ccc(NC(=O)c3ccc(N)cc3)cc21	.	.	7.9µM	7.1µM	.
CCOc1ccc(N2CC(C(=O)Nc3ccc(S(=O)(=O)Nc4nccs4)cc3)CC2=O)cc1 (centres undefined)	.	.	.	?	.
Cc1cc(F)ccc1NC(=O)c1c(C)oc2c1C1=NCCN1C=N2	/	/	/	/	.
Cc1cc(-c2nnc(SCCC(=O)Nc3ccccc3)o2)no1	.	.	14µM	?	.
O=C(Nc1cnc2ccccc2c1)c1ccncc1	.	.	.	.	.
N#C/C(=C(/O)c1ccc(-c2cccc([N+](=O)[O-])c2)o1)c1nc2ccccc2s1	.	.	.	?	.
COc1ccc(CNC(=O)c2ccc(Cn3nc(C)c([N+](=O)[O-])c3C)o2)cc1	.	.	5.6µM	5µM	.
Cc1c(/C(O)=C2/C(=O)C(=O)N(Cc3cccnc3)C2c2ccccn2)cnn1-c1ccccc1 (centres undefined)	.	.	?	.	.
Cc1cc(C)nc(SCc2ccc(C(=O)N/N=C/c3ccc(C(=O)O)cc3)cc2)n1	.	.	.	.	.
O=C(N/N=C/C=C/c1ccco1)c1cccnc1	.	.	.	.	/
CC(=O)c1c(C)oc2c1C(=O)c1ccccc1C2=O	?	.	4µM	16µM	.
COc1ccc2nc(N=NC3=C(O)CC(C)(C)CC3=O)sc2c1	.	.	11.2µM	?	.
COc1cccc(NCc2cc(=O)oc3cc(-c4ccccc4)c(O)cc23)c1	.	.	?	?	.
CCc1nc2ccccc2n1CC1CC1(Cl)Cl (centres undefined)	.	.	7.1µM	.[10 µM]	.
CCNC(=S)NNC(=O)c1cc(-c2cccc(OCC)c2)nc2ccccc12	.	.[7.66 µM]	12.6µM	?	.
CC1(OC(=O)C2CCCC2)C(=O)C=C2C=C(c3ccsc3)N(C(CO)CO)C=C2C1=O (centres undefined)	.	.	.	.	28µM
Cc1cc(=O)c2c(O)cc(O)c(C)c2o1	/	/	.	.	/
O=C(Nc1ccc(F)cc1F)c1ccc(-n2cnnc2)cc1	/	/	/	/	.
SMILES	Giardia killer	Integrin act MD	RORg inh	VP16 counter	ERG-DNA inh
NC(=S)N/N=C1\CC(n2nnnc2-c2ccccc2Cl)C2COC1O2 (centres undefined)	.	.	11µM	?	.
CC(CCc1ccccc1)NC(=O)c1ccc(NC(=O)c2cccc(Br)c2)cc1 (centres undefined)	.	.	.	.	.
CC(OC(=O)CCc1nc2ccccc2c(=O)[nH]1)C(=O)NC1CCCC1 (centres undefined)	.	.	?	.	.
CC(C)N=C(NS(=O)(=O)c1ccccc1)C(Cl)(Cl)Cl	.	.	7.1µM	?	.
COCCCNc1nc(N)c([N+](=O)[O-])c(Nc2cc(OC)ccc2OC)n1	.	.	.	.	.
Cc1ccc2nc(/C(C#N)=C\c3ccc(N4CCOCC4)o3)[nH]c2c1	.	.	?	.	.
Cc1ccc2cc3c(=O)n(C)cc(C=O)c3nc2c1	.	.	/	/	.
COc1ccc(C2Oc3ccccc3C3=C2C(c2cccs2)n2ncnc2N3)cc1 (centres undefined)	.	.	?	2.5µM	.
COc1ccc(CC(=O)Nc2ncc([N+](=O)[O-])s2)cc1OC	-89.4	.	.	.	.
Cn1cccc1/C=C(/C#N)C(N)=S	.	.	.	.	.
O=C(NNC(=O)C1CC=CCC1)c1ccccc1O (centres undefined)	.	.	.	.	.
Cc1ccccc1NC(=O)c1c(O)c2cccc3c2n(c1=O)CCC3	/	/	.	.	/
COc1ccc(-c2sc(Nc3ccc(F)c(F)c3F)nc2CCC(=O)NN)cc1	.	.	?	.	.
